Only a selection was taken, and hits are over-represented in it overall.
Methyltransferases: Primary Screen for Target Class Profiling of Small Molecule Inhibitors of Methyltransferases; 25,000 compounds, 3.9% hits; calls only at 40 µM; purified enzyme, MTase-Glo SAH luminescence; active compounds read low; call rule not given here
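Each enzyme was reacted with SAM and its substrate, with compounds tested once at 40 uM; SAH formed was read by MTase-Glo luminescence.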
Numbers without * were called inactive; i = inactive; + = active, no number; ! = repeats disagree. % is set by controls: 0 for no effect and ±100 for the full control effect.

SMILES	Methyltransferases
C=C1C(=O)O[C@@H]2[C@H]1[C@H](O)C[C@]1(C)[C@@H](O)CC=C(C)[C@@H]21	i
CCOC(=O)CCN(C(=O)c1ccc2c(c1)nc(CNc1ccc(C(=N)N)cc1)n2C)c1ccccn1	+
O=C(Nc1ccc(F)c(Cl)c1)c1cnc(-c2ccccc2)nc1-c1ccncc1	i
Cc1ccc(-c2cc(-c3cccnc3)nc3c(C)noc23)c(C)c1	i
CC(C)(O)c1ccc2c(c1)C(O)CC1C(C)(C(=O)O)CCCC21C (centres undefined)	i
COc1cc(CC(=O)O)ccc1O	i
CC1CCCC(NC(=O)C2(C)Cn3c(cc4occc43)C(=O)N2Cc2ccccc2Cl)C1C (centres undefined)	i
C=C[C@@]1(C)C=C2C(=O)C(O)=C3[C@](C)(C(=O)O)CC[C@@H]4C[C@]34[C@]2(O)C(=O)C1	i
COc1ccc(N2C(=O)c3ccc(-c4ccco4)n3CC2(C)C(=O)NCc2ccc(Cl)cc2)cc1OC (centres undefined)	i
COC(=O)c1ccc(=O)c2nc3/c(=C/O)c(O)cc(=O)c3[nH]c12	+
Cc1nn(C)c2c1C(c1ccc(C(F)(F)F)cc1)C(C#N)=C(N)O2 (centres undefined)	i
CC1(C(=O)NC2CCCC2)Cn2c(ccc2-c2ccccc2)C(=O)N1Cc1cccs1 (centres undefined)	i
CC(C)CCC1(O)C(=O)C(C)(C)C(O[C@@H]2O[C@H](CO)[C@@H](O)[C@H](O)[C@H]2O)C(C)(C)C1O (some centres undefined)	+
COc1cc(O)c2c(c1Cl)CC(C)OC2=O (centres undefined)	i
c1cc(NC2CCNCC2)nc(-c2cnc3ccccn23)c1	+
O=C(CCn1ccc2cc(S(=O)(=O)N3CCCC3)ccc21)NC1CCN(Cc2ccccc2)CC1	i
O=C(C1CCCN1Cc1ccc(-c2cncnc2)cc1)N1CCOCC1 (centres undefined)	i
CCCn1nc(CNC(=O)c2cc(F)ccc2F)c2ccccc21	i
CC(C)c1ccc(NC(=O)Cn2c(=O)oc3cc(S(=O)(=O)NCc4ccccc4)ccc32)cc1	+
CC1CCCCC1NC(=O)C1(C)Cn2c(nc3ccccc32)C(=O)N1CCCc1ccccc1 (centres undefined)	i
Cc1ccc(CNC(=O)c2ccc3c(=O)[nH]c4c(C(=O)NC(C)C)sc(=S)n4c3c2)cc1	+
CCC1c2ccc(C)n2CCN1C(=O)Nc1cccc(Br)c1 (centres undefined)	i
O=C(c1ccncc1)N1CCCC(CN2CCCC2)CC1 (centres undefined)	i
Cc1ccc(CN2C(=O)CSc3c(c4ccccc4n3C)C2C(=O)NCCCOC(C)C)cc1 (centres undefined)	i
C[C@](Cc1ccc(O)c(O)c1)(NN)C(=O)O	+
SMILES	Methyltransferases
O=S(=O)(NCCn1c(CCc2ccccc2)nc2ccccc21)c1ccc2c(c1)CCCC2	i
Cc1ccc(Cn2c(=O)c3ccc(C(=O)NC(C)C)cc3n3c(=O)n(CC(=O)NC(C)C)nc23)cc1	i
COc1ccc(-c2cc3n(n2)CC(C)(C(=O)NCc2ccccc2)N(c2ccc(OC)cc2)C3=O)cc1 (centres undefined)	i
CC(C)CNC(=O)c1ccc2c(=O)n(CC(C)C)c3nn(CC(=O)Nc4ccc(F)cc4)c(=O)n3c2c1	i
COc1ccc(CNc2nc3c(S(=O)(=O)c4cc(C)ccc4C)nnn3c3ccccc23)cc1	i
CNC(=O)c1ccc2cc([C@@]3(O)CCn4cncc43)ccc2c1	i
CCCn1c(=O)c2ccc(C(=O)NC(C)CC)cc2n2c(=O)n(CC(=O)Nc3ccc(C)cc3C)nc12 (centres undefined)	i
Oc1ccc(/C=C/c2ccc(/C=C/c3ccc(O)cc3)c(Br)c2)cc1	i
CCCC1c2ccc(C)n2CCN1C(=O)Nc1cc(C)cc(C)c1 (centres undefined)	i
CCc1ccc(-c2cc3n(n2)CC(C)(C(=O)NC2CCCCC2)N(CCN2CCCC2)C3=O)cc1 (centres undefined)	i
CCOC(=O)c1cc2n(n1)CC(C)(C(=O)NCc1ccc(C)cc1)N(c1cccc(F)c1)C2=O (centres undefined)	i
OCC1OC(Oc2cc(O)cc(/C=C/c3ccc(OC4OC(CO)C(O)C(O)C4O)cc3O)c2)C(O)C(O)C1O (centres undefined)	i
CCCn1c(=O)c2ccccc2n2c(SCC(=O)NCc3ccc(Cl)cc3)nnc12	i
CC1(C)CCCC2(C)C=C(C(=O)O)C(O)CC12 (centres undefined)	i
COc1ccc(NC(=O)CSc2nnc3n(CC(C)C)c(=O)c4cc(F)ccc4n23)cc1	i
CNCc1ccc(-c2[nH]c3cc(F)cc4c3c2CCNC4=O)cc1	+!
COCCCn1c(=O)c(C(=O)NC2CC2)nc2cccnc21	i
C=C1C2CCC3C(CCC4[C@@]3(C)CCC[C@@]4(C)C(=O)O)(C2)[C@@H]1OC(=O)/C(C)=C\C (some centres undefined)	i
CCOc1ccc(N2C(=O)c3cc4ccccc4n3CC2(C)C(=O)NC2CCCC2)cc1 (centres undefined)	i
COc1ccc(CN2C(=O)c3cc4sccc4n3CC2(C)C(=O)NC2CCC(C)CC2)cc1OC (centres undefined)	+
CCOC(=O)c1cc2n(n1)CC(C)(C(=O)NC1CCCCC1)N(Cc1ccc(OC)cc1)C2=O (centres undefined)	i
CCOC(=O)Nc1ccc(NCc2ccc(F)cc2)nc1N	+
Cc1cc(C(=O)N2CCc3ncnc(N4CCOCC4)c3CC2)n(C)n1	i
CC(C)CNC(=O)c1ccc2c(=O)n(C(C)C)c3nn(Cc4ccc(N5CCCC5=O)cc4)c(=O)n3c2c1	i
CCOc1cc(C)c(CN2CCCC(O)(CN(C)C)C2)cc1C(C)C (centres undefined)	i
SMILES	Methyltransferases
COc1ccccc1NC(=O)c1sc(=S)n2c1[nH]c(=O)c1cc(Cl)ccc12	i
C=CCn1c(=O)c2ccc(C(=O)NCC(C)C)cc2n2c(=O)n(CC(=O)NCc3ccccc3)nc12	i
OC[C@@]1(O)CO[C@H](OC[C@H]2O[C@@H](OC(CCCCc3ccc(O)cc3)CCc3ccc(O)cc3)[C@H](O)[C@@H](O)[C@@H]2O)[C@@H]1O (some centres undefined)	i
CCc1cn(C[C@H](NC(=O)COC)C(=O)O)c(=O)[nH]c1=O	i
CC(C)N1Cc2cc(C(=O)NC3CCN(Cc4ccccc4)CC3)sc2C1	i
Cn1nc(C2CCCNC2)c2c(C(=O)NC3CC3)cc(C3CC3)nc21 (centres undefined)	i
CC(C)CCn1c(=O)c2ccc(C(=O)NC(C)C)cc2n2c(=O)n(CC(=O)NC3CCCCC3)nc12	i
CCN1CCN(Cc2ccc(NC(=O)c3ccc(C)c(NC(=O)c4cncc(-c5cccs5)c4)c3)cc2C(F)(F)F)CC1	i
Cc1ccc(Cn2c(=O)c3ccccc3n3c(SCC(=O)Nc4cc(C)cc(C)c4)nnc23)cc1	i
CCCCCOc1ccc2c(-c3ccccc3)cc(=O)oc2c1	i
N[C@@H](Cc1ccc(O)c(I)c1)C(=O)O	i
CC1(C(=O)NC2CCCCCCC2)Cn2c(cc3occc32)C(=O)N1C1CCCCC1 (centres undefined)	i

Screening data from PubChem.
